This is part of a sample that, as a whole, favours compounds with a hit. Of some 83,000 tested, about 20% had one in any assay.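 Method: cells in 96-well plates; compound added at one concentration; 48 h incubation; percent growth measured; values under 10 scored active.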 Values without a mark were called inactive. Calls of active or inactive are those of the source.
Columns and labels:
Assay in all cases: NCI-60 one-dose screen, 48 h (100 = growth as untreated, 0 = no growth, -100 = all killed)
Details in all cases: 10 µM unless noted
DU-145 prostate = system: DU-145 prostate
K-562 leukemia = system: K-562 leukemia
MALME-3M melanoma = system: MALME-3M melanoma
MDA-MB-231 breast = system: MDA-MB-231 breast
RXF 393 renal = system: RXF 393 renal
SF-268 CNS = system: SF-268 CNS
SF-295 CNS = system: SF-295 CNS
SF-539 CNS = system: SF-539 CNS
UACC-257 melanoma = system: UACC-257 melanoma
M14 melanoma = system: M14 melanoma
HCT-15 colon = system: HCT-15 colon
HT29 colon = system: HT29 colon
SNB-75 CNS = system: SNB-75 CNS
SNB-19 CNS = system: SNB-19 CNS
U251 CNS = system: U251 CNS
PC-3 prostate = system: PC-3 prostate
SK-MEL-5 melanoma = system: SK-MEL-5 melanoma
UACC-62 melanoma = system: UACC-62 melanoma
LOX IMVI melanoma = system: LOX IMVI melanoma
SK-MEL-28 melanoma = system: SK-MEL-28 melanoma

| SMILES | growth (DU-145 prostate) | growth (K-562 leukemia) | growth (MALME-3M melanoma) | growth (MDA-MB-231 breast) | growth (RXF 393 renal) | growth (SF-268 CNS) | growth (SF-295 CNS) | growth (SF-539 CNS) | growth (UACC-257 melanoma) | growth (M14 melanoma) | growth (HCT-15 colon) | growth (HT29 colon) | growth (SNB-75 CNS) | growth (SNB-19 CNS) | growth (U251 CNS) | growth (PC-3 prostate) | growth (SK-MEL-5 melanoma) | growth (UACC-62 melanoma) | growth (LOX IMVI melanoma) | growth (SK-MEL-28 melanoma) |
| --- | --- | --- | --- | --- | --- | --- | --- | --- | --- | --- | --- | --- | --- | --- | --- | --- | --- | --- | --- | --- |
| Cc1ccc(Cl)c(NS(=O)(=O)c2ccc(-c3cnc(C4CC4)o3)cc2)c1 | 21.6% | 8.53% (active) | 62.4% | 32.5% | 9.98% (active) | 56.2% | 16.1% | -8.06% (active) | 67.8% | 2.07% (active) | 16.9% | 3.93% (active) | -10.1% (active) | 18.9% | 24.1% | 31.1% | 26.4% | 26.5% | 33% | 53.7% |
| COc1ccc2c(c1)C(=O)/C(=C/c1cccc(OCC(=O)Nc3nc(C)c(C)s3)c1)O2 | -76.3% (active) | -72.2% (active) | -58% (active) | -25.1% (active) | -57.2% (active) | -45.5% (active) | -82.7% (active) | -80.6% (active) | 37% | -44.4% (active) | 12.3% | -82.2% (active) | -95.3% (active) | 80.6% | 0% (active) | -85.4% (active) | 40.4% | 47.1% | -63.9% (active) | 11.2% |
| C=C1C(=O)O[C@H]2[C@H]1CC/C(COC(=O)C(=O)c1c[nH]c3ccccc13)=C\CC[C@@]1(C)O[C@@H]21 | -31.4% (active) | -4.12% (active) | -63.1% (active) | -56.8% (active) | -89.1% (active) | -46.3% (active) | 56.6% | -65.3% (active) | -69.3% (active) | -57.2% (active) | -42.9% (active) | -55.3% (active) | -55% (active) | 30.3% | -82.3% (active) | -66.8% (active) | -89.6% (active) | -82.2% (active) | -81.1% (active) | -54% (active) |
| CCN(CC)CCCCCCNc1cc(OC)c(Cl)c2cccnc12 | 95.4% | 59.6% | 88.4% | 66.8% | 84.6% | 85.3% | 82.3% | 81.9% | -1.76% (active) | 27.2% | 78.4% | 16.2% | 63.5% | 96.4% | 74.4% | 64.9% | 68.7% | -30.6% (active) | 55.7% | 64.6% |
| O=C1/C(=C2/C=Nc3ccccc32)N(O)c2ccccc21 | 73.7% | 19.6% | 56.3% | 64.9% | 92.2% | 76% | 71% | 104% | 45% | 87.4% | 49.5% | 100% | 102% | 93% | 84.9% | 51% | 68% | 33.6% | 33.5% | 92.8% |
| Cc1nc2ccccc2n1CC1NC(=O)NC1=O (stereo not given) | 110% | 99.9% | 102% | 102% | 103% | 96.1% | 107% | 99.4% | 99.1% | 105% | 104% | 105% | 78.7% | 98.4% | 103% | 96.2% | 100% | 98.4% | 95.6% | 99.4% |
| COC(=O)[C@]12CC[C@@H](C)[C@H](C)[C@@H]1C1=CC[C@@H]3[C@@]4(C)C(C=O)=C[C@@](C)(COS(C)(=O)=O)[C@@H]4C(=O)C[C@@]3(C)[C@]1(C)CC2 | 41.2% | 21.3% | 83.6% | 37.2% | 73.8% | 40.2% | 37.3% | 65.7% | 52.6% | 36.8% | 21.4% | 26.9% | 38.7% | 41.7% | 26% | 12% | 63.8% | 38.6% | 35.7% | 74.2% |
| O=C(CCCCCCSc1nc(-c2ccccc2)cc(-c2ccc(Cl)cc2)n1)NO | 6.26% (active) | 8.35% (active) | 7.3% (active) | 25.3% | -17% (active) | 15% | 27.1% | 25% | 6.32% (active) | 6.52% (active) | 15.6% | 4.56% (active) | 17.8% | 18.3% | 0.693% (active) | 39.9% | -26.9% (active) | -1.11% (active) | -78% (active) | 42% |
| Cc1ccc(NCCN(C)C)c2c(=O)c3ccccc3sc12 | 23.8% | 21.3% | 76.4% | 24.3% | 2.41% (active) | 17.1% | 29.4% | 30.8% | 1.5% (active) | 5.06% (active) | 6.89% (active) | -38.3% (active) | 41.2% | 20.2% | 10.8% | 36.2% | -73.6% (active) | -5.6% (active) | -41.6% (active) | 2.84% (active) |
| Cc1cc(C)c2c(-c3nnc(N)s3)cc(=O)oc2c1 | 108% | 93% | 106% | 101% | 109% | 99.9% | 98.7% | 90.5% | 107% | 104% | 98.4% | 112% | 98.8% | 99.4% | 103% | 98.9% | 98.5% | 89.8% | 96.7% | 104% |
| O=C(/C=C/c1ccco1)c1ccc(Nc2nc(Nc3ccc(F)cc3)nc(Nc3ccc(Cl)cc3)n2)cc1 | 77% | 67.4% | 75.1% | 55.1% | 35.6% | 80.2% | 65.4% | 102% | 101% | 84.5% | 78.5% | 61.8% | 62.5% | 107% | 73.2% | 72.7% | 73.8% | 81.7% | 74.7% | 60.3% |
| CCCCCCCCCCN(CCCCCCCCCC)CC(=O)c1ccc2cc(Br)c3ccccc3c2c1 | 71.7% | -46.6% (active) | -78.2% (active) | 67.1% | 95.5% | 81% | 91.8% | 89% | 87% | -11.7% (active) | 64.9% | 3.77% (active) | 68.7% | 88% | -9.35% (active) | -71.7% (active) | 93.6% | 93.9% | 21.6% | 113% |
| COc1ccc(/C=C/c2c(C(=O)/C=C/c3cccs3)c(C)nc3ccccc23)cc1 | 82.7% | 43.1% | 107% | 78.2% | 77.4% | 85.3% | 86.3% | 95.9% | 83.8% | 89.3% | 59.5% | 77.7% | 72% | 85.1% | 85.6% | 63% | 70.3% | 59.1% | 84.5% | 92.4% |
